Measured values as given in PubChem BioAssay AID485338 (The Scripps Research Institute Molecular Screening Center, 2010).
Measured potencies and affinities stand elsewhere. A number with no mark means an inactive call.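 How the source made its calls: active means mean inhibition of cell viability at 10 µM of at least 40% (some results past the limit were not filed as active); inactive means the rest.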

assay: DLD-1 cell viability reduction – luminescence, round 1, cytotoxicity control for KLF5 inhibitor project, late-stage follow-up (AID 485338); details: DLD-1 viability, CellTiter-Glo ATP luminescence; series mostly up to 20 µM; inhibition of viability: at the top concentration

SMILES	inhibition of viability
COC(=O)c1ccc2nc(Nc3nc4ccc(F)cc4s3)sc2c1	44.6%
CCCc1ccc(-c2ccc(/C=C/C(=O)O)cc2)nc1	-3.09%
CCOC(=O)c1sc(NC(=O)c2ccc3ncsc3c2)nc1C	16.3% [at 10 µM]
Cc1ccc2nc(NC(=O)CCCc3nc4ccccc4s3)sc2c1	11.9%
